Most compounds without a hit are left out; they make up all but 6.1% or so of the library.
Hsp90 block = displaces geldanamycin probe from tumor Hsp90 | P07900 | NCI-N417 lysate Hsp90, Cy3B-geldanamycin FP displacement | inhibition, % at 30 µM | 64,000 compounds, 0.35% hits;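 active means inhibition above 50%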;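 further: 0% = tracer plus lysate wells and 100% = tracer alone without lysate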
MMP-13 inhibitor = inhibitors of human MMP13. MMP-13 fTHP FRET cleavage, Mca fluorescence. inhibition, % at 4 µM. 65,000 compounds, 0.07% hits. P45452;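 active means inhibition above the mean of compound-free control plate wells plus 3 SD, cut at about 14% in these data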;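 further: 0% = DMSO wells and 100% = wells with reference MMP-13 inhibitor after basal subtraction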
M1 ag = activates the M1 muscarinic receptor | B-score at 10 µM | CHO-M1 cells, Fluo-4 calcium fluorescence, agonist mode; stronger effect = higher value | 64,000 compounds, 3% hits | AID 626;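 active means fluorescence rise, raw or as B-score row- and column-corrected plate score, outside the 99.7% band of its plate's samples, either direction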
MKP-1 inh = inhibitors of human MKP-1 phosphatase. P28562. recombinant MKP-1, OMFP hydrolysis fluorescence. inhibition, %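 (compounds tested at a single concentration somewhere between 10 and 100 µM)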. 65,000 compounds, 0.15% hits. AID 374;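 active means inhibition above about 50%, limit read from the data; inconclusive means inhibition over screen mean plus 3 SD, below that limit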;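 further: 0% = DMSO max control wells and 100% = wells with enzyme stopped by NaOH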
Cdc25B inh = human M-phase inducer phosphatase 2 inhibition | recombinant Cdc25B, OMFP fluorescence Ex485/Em525 | inhibition, %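 (compounds tested at 10 µM final in the well)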 | 65,000 compounds, 0.1% hits; in the data active means inhibition above about 50%
M1 antagonist = blocks the rat M1 muscarinic receptor response to acetylcholine | P08482 | CHO-M1 cells, Fluo-4 calcium, ACh EC80 antagonist mode; stronger effect = lower value | B-score at 10 µM | 64,000 compounds, 3.4% hits | AID 628;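 active means calcium fluorescence response, raw or row-and-column corrected B-score, differing from the plate sample mean either way at a set confidence level, mostly lower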
Target sequence (P08482 whole entry, looked up): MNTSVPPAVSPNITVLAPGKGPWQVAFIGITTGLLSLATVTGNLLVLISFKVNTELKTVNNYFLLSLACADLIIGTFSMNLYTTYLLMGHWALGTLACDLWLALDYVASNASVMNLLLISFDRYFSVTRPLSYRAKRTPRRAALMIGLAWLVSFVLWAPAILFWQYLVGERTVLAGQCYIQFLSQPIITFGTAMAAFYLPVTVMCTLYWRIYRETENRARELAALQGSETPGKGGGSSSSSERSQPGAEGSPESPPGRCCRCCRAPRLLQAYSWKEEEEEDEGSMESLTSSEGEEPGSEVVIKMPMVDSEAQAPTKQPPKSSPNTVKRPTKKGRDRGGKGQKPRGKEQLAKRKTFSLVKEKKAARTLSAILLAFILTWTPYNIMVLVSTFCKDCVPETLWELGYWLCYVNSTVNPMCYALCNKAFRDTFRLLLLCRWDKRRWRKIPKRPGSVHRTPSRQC
M1 ag confirm = confirmation of rat M1 muscarinic receptor agonists. shares compounds with M1 ag. CHO-M1 cells, Fluo-4 calcium fluorescence, agonist mode; actives lie on both sides. fluorescence change (max-min) at 10 µM. 1,700 compounds, 19% hits;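 active means fluorescence change differs from the solvent-only DMSO control mean at a set confidence level in both duplicate runs; inconclusive means differs from solvent-only control mean in just one of two runs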;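 further: an EC20 dose of acetylcholine follows compound addition during the same imaging run; raw fluorescence intensity difference in instrument units with no normalization to controls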
M4 agonist ctr = activates rat M4 receptor in counter-screen for M1 agonists | 1,700 compounds, 9% hits | shares compounds with M1 ag | fluorescence change (max-min) at 10 µM | CHO M4/Gqi5 cells, Fluo-4 calcium fluorescence, agonist mode; actives lie on both sides;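 active means fluorescence change differing from the plate's solvent-only control wells at 99.7% confidence in both duplicates, whether higher or lower; inconclusive means differs from solvent controls in only one of two duplicates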
* = called active by the depositor; ? = inconclusive; / = no result given.

SMILES	Hsp90 block	MMP-13 inhibitor	M1 ag	MKP-1 inh	Cdc25B inh	M1 antagonist	M1 ag confirm	M4 agonist ctr
CCOC(=O)C1CCN(S(=O)(=O)c2cccc(-c3cn4cccc(C)c4n3)c2)CC1	-3.4	-21.3	2.33*	24.9	4.6	-3.05*	-11.6	-34.7
O=C(NC1CCCC1)c1cnn2c(C(F)(F)F)cc(-c3ccc4c(c3)OCO4)nc12	3.0	2.0	13.5*	0.3	13.2	-0.864	23	8.69
Cc1cc(C)n(-c2ncnc3sc(C)c(C)c23)n1	-2.2	-19.1	4.95*	11.1	13.5	1.78	-12.6	-40.8
c1ccc(-n2c(-c3ccncc3)nnc2-c2cccs2)cc1	-0.4	-6.5	9.24*	27.7	2.3	0.398	?	?
Oc1ccc(C=Nc2cccc3ncccc23)c(O)c1	8.6	0.0	-0.845	-9.7	7.4	-0.0952	/	/
CCCCOc1ncnc2c1[nH]c1ccc(F)cc12	-1.3	-26.9	5.42*	14.3	-2.2	-2.85	-1.67	-35.1
Cn1c(=O)c(NCCO)c2c3c(cccc31)C(=O)c1ccccc1-2	135.2*	8.3	388*	-17.8	-4.1	-13.2*	3131*	2588*
CC(C)Cn1c(N)c(C(=O)COC(=O)C2=COCCO2)c(=O)n(C)c1=O	-5.6	-7.8	0.0375	17.9	-2.1	0.173	/	/
Oc1ccccc1C1=Nc2ncnn2C(c2ccc(F)cc2)C1 (configuration not stated)	-2.1	0.6	0.0824	-15.0	-0.7	-0.169	/	/
Cc1ccc(C(c2nnnn2C(C)(C)C)N2CCN(C3CCCC3)CC2)cc1 (configuration not stated)	-1.9	-1.5	0.642	-14.7	-8.7	0.411	/	/
Cc1c(C(=O)NCC2COc3ccccc3O2)oc2ccc(S(=O)(=O)N3CCOCC3)cc12 (configuration not stated)	/	0.9	16*	/	/	-2.42*	-12.6	?
O=C(Nc1ccccc1C(=O)NCc1ccco1)c1ccco1	-6.9	-2.4	0.427	34.8	-3.5	-0.0857	/	/
COc1cc(NC(=O)Cn2nnc(-c3ccccc3N)n2)cc(OC)c1	-1.7	3.1	-0.629	-8.8	-6.6	0.475	/	/
CCCCC1CCC(C(=O)NC2CCS(=O)(=O)C2)CC1 (configuration not stated)	-2.6	1.1	-0.00531	5.6	-7.2	-0.0691	/	/
C=CCC(=O)OCC(=O)Nc1ccc(Oc2ccccc2)cc1	/	3.4	-0.206	-0.9	-1.3	0.169	/	/
Cc1nc2sc3c(c2c(=O)n1/N=C/c1ccco1)CCCC3	-1.4	-2.9	-0.0394	6.5	-10.0	-0.0268	/	/
COc1ccc(CCNC(=O)c2ccc3nc(-c4ccco4)c(-c4ccco4)nc3c2)cc1OC	-5.3	6.2	8.51*	38.7	30.3	-1.04	-1.94	-18.6
N#C/C(=C/c1ccc(N2CCCCCC2)o1)c1ccc(F)cc1	-0.8	3.0	31.3*	-8.5	3.9	0.871	-2.84	?
O=C(CSCc1nc2ccccc2[nH]1)N1CCN(c2cccc(Cl)c2)CC1	-1.3	1.2	7.96*	-0.6	-0.5	-1.73	-21.7	-31.7
CCOC(=O)N1CCN(c2ncnc3c2[nH]c2ccc(OC)cc23)CC1	-4.4	-109.8	2.11*	-16.9	28.3	0.0299	?	-60.7
CC(C)C(=O)Nc1ccc(NC(=O)c2cccc(F)c2)cn1	-1.1	-0.6	-1.48	-7.7	-7.9	0.7	/	/
CN1CCN(c2nc(-c3ccccc3)c3cc(Cl)ccc3n2)CC1	2.6	-5.9	1.12	17.9	-1.1	-1.05	/	/
CC(C)NC[C@H](O)c1ccc(O)c(O)c1	31.6	/	/	/	/	/	/	/
CC(C)C(=O)NC(C)C(c1cccs1)N1CCOCC1 (configuration not stated)	-0.1	5.7	-0.177	5.7	-17.9	-0.0959	/	/
Cc1ccc2c(c1)c1nc3ccccc3nc1n2CCN1CCOCC1	-3.1	-4.2	7.15*	26.0	-4.7	-0.0204	-9.02	-21.1
